Reference: the supplement of paper PMC9844399
Counter-ions that a name gives are not always drawn.

test system: HeLa; assay: MALAT1 nuclear FISH intensity, robust Z-score vs DMSO; higher = more nuclear MALAT1 lncRNA, active = -3 or less; details: 10 µM; 6 h
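Further: High-content confocal imaging of branched-DNA amplified FISH in 384-well plates, Hoechst-defined nuclei, score is well value minus plate DMSO median over DMSO robust SD, four wells per compound.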

Row | SMILES | MALAT1 nuclear FISH intensity
1 | C#C[C@]1(O)CC[C@H]2[C@@H]3CCC4=Cc5oncc5C[C@]4(C)[C@H]3CC[C@@]21C [Danazol] | 0.553 (inactive)
2 | O=c1cc(-c2cccc3c2Sc2ccccc2S3)oc(N2CCOCC2)c1 | -0.163 (inactive)
3 | Cc1cn[nH]c1 [Fomepizole] | 0.179 (inactive)
4 | Cc1cnc(NC(=O)C2=C(O)c3ccccc3S(=O)(=O)N2C)s1 [Meloxicam] | -0.217 (inactive)
5 | Nc1ccc(C(=O)O)c(O)c1 [4-Aminosalicylic Acid] | 0.552 (inactive)
6 | CCCCCCCCCCCCCCCC(=O)N[C@H](CN1CCOCC1)[C@H](O)c1ccccc1 (racemic) | -0.367 (inactive)
7 | Cc1ccc(O)c([C@H](CCN(C(C)C)C(C)C)c2ccccc2)c1 [Tolterodine Tartrate] | 0.345 (inactive)
8 | CC/C=C\C/C=C\C/C=C\CCCCCCCCCCCC(=O)O [Docosatrienoic acid (22:3 n-3)] | 0.755 (inactive)
9 | CCCNC(C)C(=O)Nc1c(C)csc1C(=O)OC (stereo not given) | -0.749 (inactive)
10 | Clc1ccc2c(c1)CCc1cccnc1C2=C1CCNCC1 [Desloratadine] | -0.271 (inactive)
11 | CC1(C)CCC(C)(C)c2cc(C(=O)Nc3ccc(C(=O)O)cc3)ccc21 | -0.949 (inactive)
12 | OC(CCN1CCCCC1)(c1ccccc1)C1CC2C=CC1C2 (stereo not given) | 0.944 (inactive)
13 | Cc1nc2n(c(=O)c1CCN1CCC(c3noc4cc(F)ccc34)CC1)CCCC2O (stereo not given) [Paliperidone] | 0.851 (inactive)
14 | COc1cc2nc(N3CCN(C(=O)C4COc5ccccc5O4)CC3)nc(N)c2cc1OC (stereo not given) [Doxazosin Mesylate] | 0.289 (inactive)
15 | C[C@@](Cc1ccc(O)c(O)c1)(NN)C(=O)O [Carbidopa] | -0.581 (inactive)
16 | O=C1NC(=O)/C(=C\c2ccc3nccnc3c2)S1 | -1.19 (inactive)
17 | CO[C@H]1/C=C/O[C@@]2(C)Oc3c(C)c(O)c4c(O)c(c(/C=N/N5CCN(C6CCCC6)CC5)c(O)c4c3C2=O)NC(=O)/C(C)=C\C=C\[C@H](C)[C@H](O)[C@@H](C)[C@@H](O)[C@@H](C)[C@H](OC(C)=O)[C@@H]1C [Rifapentine] | -0.447 (inactive)
18 | CC(C)/N=c1\cc2n(-c3ccc(Cl)cc3)c3ccccc3nc-2cc1Nc1ccc(Cl)cc1 [Clofazimine] | -0.504 (inactive)
19 | C[C@H](Cn1cnc2c(N)ncnc21)OCP(=O)(O)O [Tenofovir] | -0.114 (inactive)
20 | CSc1ccc2c(c1)N(CCC1CCCCN1C)c1ccccc1S2 (stereo not given) [Thioridazine hydrochloride] | -0.701 (inactive)
21 | Nc1nc(/C(=C/CC(=O)O)C(=O)N[C@@H]2C(=O)N3C(C(=O)O)=CCS[C@H]23)cs1 [Ceftibuten] | 2.01 (inactive)
22 | C[C@@H]1O[C@@H]1P(=O)(O)O [Fosfomycin Calcium] | -0.291 (inactive)
23 | COc1ccccc1Oc1c(NS(=O)(=O)c2ccc(C(C)(C)C)cc2)nc(-c2ncccn2)nc1OCCO [Bosentan] | -0.492 (inactive)
24 | Cn1cnc(N)c2ncnc1-2 [3-Methyladenine] | -0.414 (inactive)
25 | COc1cc(/C=C/C(=O)CC(=O)/C=C/c2ccc(O)c(OC)c2)ccc1O [Curcumin] | 0.507 (inactive)
26 | CC1(C)O[C@@H]2C[C@H]3[C@@H]4C[C@H](F)C5=CC(=O)C=C[C@]5(C)[C@@]4(F)[C@@H](O)C[C@]3(C)[C@]2(C(=O)CO)O1 [Fluocinolone Acetonide] | 0.847 (inactive)
27 | COCCOC(=O)C1=C(C)NC(C)=C(C(=O)OC(C)C)C1c1cccc([N+](=O)[O-])c1 (stereo not given) [Nimodipine] | 0.0485 (inactive)
28 | CO[C@H]1C[C@@H]2CC[C@@H](C)[C@@](O)(O2)C(=O)C(=O)N2CCCC[C@H]2C(=O)O[C@H]([C@H](C)C[C@@H]2CC[C@@H](OCCO)[C@H](OC)C2)CC(=O)[C@H](C)/C=C(\C)[C@@H](O)[C@@H](OC)C(=O)[C@H](C)C[C@H](C)/C=C/C=C/C=C/1C [Everolimus] | 2.49 (inactive)
29 | CCC(=O)O[C@]1(C(=O)SCF)[C@H](C)C[C@H]2[C@@H]3C[C@H](F)C4=CC(=O)C=C[C@]4(C)[C@@]3(F)[C@@H](O)C[C@@]21C [Fluticasone Propionate] | 1.52 (inactive)
30 | Oc1cc(O)cc(/C=C/c2ccc(O)c(O)c2)c1 [Piceatannol] | -1.71 (inactive)
